Measurements published in PubChem BioAssay AID2401 (Southern Research Specialized Biocontainment Screening …, 2010).
Out of some 2,200 compounds screened, about 530 (24%) were called active.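 The calls were made as follows: active = inhibition above a set limit at one or more concentrations of the dose series; inactive = inhibition under that limit at every dose.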 These entries were drawn from the full list. Measured potencies and affinities stand elsewhere.

Assay: nmpC-GFP reporter counter-screen in S. Typhimurium, dose response, counter-screen for PhoP regulon inhibitor project, Salmonella Typhimurium, GFP fluorescence (AID 2401);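 also: S. typhimurium with Mg-insensitive nmpC-GFP reporter grown at 10 µM Mg2+; drop in reporter fluorescence reflects general culture growth inhibition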
Conditions: 4 h; series mostly up to 150 µM; inhibition: at the top concentration

SMILES | inhibition
CCOc1ccc2nc(COC(=O)c3ccco3)c(C(C)=O)[n+]([O-])c2c1 | -18.2% (inactive)
O=C(Nc1ccc(Br)cc1)c1ccc(F)c(S(=O)(=O)NCc2cccs2)c1 | -27.7% (inactive)
NCCCCCc1nnc(SCc2ccc(Cl)c(Cl)c2)o1 | 1.67% (inactive)
O=C(Cn1cc[n+](CC(=O)c2ccccc2)c1)c1ccccc1 | -18.9% (inactive)
CC(C)(C)c1n[nH]c(=S)n(/N=C/c2cccs2)c1=O | -21.7% (inactive)
N#CC1=C(N)SC(N)=C(C#N)C1c1ccc([N+](=O)[O-])cc1 | -16.9% (inactive)
Cc1cc(Oc2ccc(-c3nnc(-c4ccccc4)o3)cc2[N+](=O)[O-])ccc1Cl | -20.9% (inactive)
Cc1ccccc1OCCSCc1nc2ccccc2[nH]1 | 17.8% (inactive)
O=C(CCN1C(=O)c2ccccc2S1(=O)=O)Nc1ccc2c(c1)OCCO2 | -18.3% (inactive)
COc1ccc(OC)c(S(=O)(=O)N2c3cc(F)ccc3CCC2C)c1 (centres undefined) | -21.7% (inactive)
O=C(NNc1c2ccccc2nc2ccccc12)c1cccc(O)c1 | 17.4% (inactive)
CC1(C)CC(=O)c2c(nc3ccccc3c2N)C1 | 9.98% (inactive)
Nc1nnc(SCc2ccc(F)cc2Cl)s1 | -55% (inactive)
CNC(=O)CN(c1ccc(F)cc1)S(=O)(=O)c1cc(C)ccc1OC | -28.5% (inactive)
CN1CCCC(OC(=O)CCCC(=O)OC2CCCN(C)C2)C1 (centres undefined) | -24.7% (inactive)
Cc1ccc2[nH]c3c(=O)n(CCc4cnc[nH]4)cnc3c2c1 | -30.1% (inactive)
Cc1ccc(C(=O)COC(=O)CNS(=O)(=O)c2ccccc2)cc1[N+](=O)[O-] | -25.7% (inactive)
CC(C)n1cc(C(=O)N2CCCC(N3CCN(c4ccc(F)cc4)CC3)C2)cn1 (centres undefined) | -29.9% (inactive)
CCn1cc(C(C)(C)C)c(C#N)c1NC(C)=O | -3.54% (inactive)
O=C(NC1CCCCC1)n1c(=O)oc2ccc(Cl)cc21 | 31.2% (inactive)
O=C(CCN1C(=O)C2C3C=CC(C3)C2C1=O)N1CCN(c2cccc(Cl)c2)CC1 (centres undefined) | -20.2% (inactive)
Cc1cccc(OCC(=O)N(Cc2cccs2)C2CCS(=O)(=O)C2)c1C (centres undefined) | -19.3% (inactive)
CC(C)OC(=O)c1ccc(NC(=O)c2ccccc2)cc1 | -13.3% (inactive)

SMILES | inhibition
CC(C)Oc1cccc(C(=O)NC(=S)Nc2ccccc2)c1 | -26% (inactive)
COc1ccc(Oc2coc3cc(OC(=O)c4cccs4)ccc3c2=O)cc1 | -16.5% (inactive)
COC(=O)c1ccc(NC(=O)c2ccc(N(C)S(C)(=O)=O)cc2)cc1 | -11.4% (inactive)
O=C(CCCCCNc1nc(=S)[nH]c2ccccc12)NCCc1c[nH]c2ccccc12 | -31.1% (inactive)
O=C(NNC(=O)c1ccccc1-n1cccc1)c1ccc(Cl)c(Cl)c1 | -29.7% (inactive)
Cc1ccccc1NC(=S)N(CCCN1CCOCC1)Cc1ccccn1 | -8.55% (inactive)
CCOc1ccc(CCNC(=O)c2cc3sc(Cl)cc3n2C)cc1OCC | -12.1% (inactive)
CCN1CCN(C(=O)c2ccc(COc3ccc(Cl)cc3)o2)CC1 | -14.7% (inactive)
CCOc1ccc(/C=N/O)cc1 | -9.74% (inactive)
COc1ccc(C)cc1C(=O)CCC(=O)Nc1ccccc1N1CCOCC1 | -8.09% (inactive)
C#CCOc1ccc(/C=N/O)cc1Cl | -5% (inactive)
COc1ccc(C(C(=O)NC2CCCC2)N(C(=O)c2ccoc2C)c2cc(C)cc(C)c2)cc1 (centres undefined) | -8.71% (inactive)
COc1ccc(NS(=O)(=O)c2cc(C)ccc2NC(=O)c2cc(C)oc2C)cc1 | -4.38% (inactive)
Cc1cc2oc(=O)cc(CSc3nc(N)cc(N)n3)c2cc1C | -31.2% (inactive)
O=C(CSc1nncs1)Nc1ccc2c(c1)OCCO2 | -24.4% (inactive)
CCOc1ccc(OCc2ccc(C(=O)N3CCc4ccccc4C3)o2)cc1 | -19% (inactive)
Cc1cc(C(=O)NCc2cccs2)cs1 | -11.6% (inactive)
COc1ccc2[nH]c(S(=O)Cc3ncc(C)c(OC)c3C)nc2c1 (centres undefined) | -33.3% (inactive)
Cc1ccc(C(C)C)c(OCC(=O)Nn2c(=O)[nH]c3ccccc3c2=O)c1 | -26.8% (inactive)
O=C(NC1CC1)C1=NOC(CNc2ncc(C(F)(F)F)cc2Cl)C1 (centres undefined) | -15% (inactive)
O=C(Cc1n[nH]c(=O)c2ccccc12)OCC(=O)c1ccc2c(c1)OCCO2 | 21.7% (inactive)
c1ccc(Cc2nnc(-c3ccccc3)o2)cc1 | -23.2% (inactive)
COc1ccc(NC(=O)CN2CCCCC2)c([N+](=O)[O-])c1 | -10.1% (inactive)

SMILES | inhibition
CC(C)Cc1oc(C(=O)O)cc1CN1CCOCC1 | 3.36% (inactive)
Oc1ccccc1CN1CCCN(Cc2ccccc2O)C1 | -20.8% (inactive)
CC(C)(C)c1ccc(C(=O)NC(=S)NCc2cccnc2)cc1 | -17.4% (inactive)
O=C(Nc1nc2cc3c(cc2s1)OCO3)C1=COCCO1 | -4.16% (inactive)
CCOc1ccc(CSC(CC(=O)O)C(=O)O)cc1 (centres undefined) | -4.91% (inactive)
O=C(CSc1ncnc2ccccc12)Nc1cc(S(=O)(=O)N2CCCCC2)ccc1Cl | 19.2% (inactive)
Cc1ccc(CCNC(=O)C2CCN(S(=O)(=O)N3CCCC3)CC2)cc1 | -28.9% (inactive)
COc1ccc(C(=O)Oc2c(CN3CCOCC3)cc(Cl)c3cccnc23)cc1 | -5.79% (inactive)
N#Cc1ccc(COC(=O)c2ccc3c(=O)[nH]c(CN4CCOCC4)nc3c2)cc1 | -22.3% (inactive)
COc1ccc(CCNC(=O)c2ccc(CN3CCOCC3)cc2)cc1 | 15.6% (inactive)
COc1ccc(CN2CCOCC2)cc1Br | -7.96% (inactive)
COc1ccc(C2C(C(=O)c3cccs3)=C(O)C(=O)N2c2nnc(C)s2)cc1OC (centres undefined) | -21.4% (inactive)
CCC(CC)C(=O)Nc1cccc(C(=O)N2CCCC2)c1 | -16.5% (inactive)
c1ccn2c(CNc3ncnc4sccc34)nnc2c1 | -28% (inactive)
Cc1cc(C)c2cc(CN(Cc3cccnc3)C(=O)c3ccc(F)cc3)c(Cl)nc2c1 | -19.2% (inactive)
c1ccc(C2(CNc3ccccn3)CCCC2)cc1 | 0.11% (inactive)
O=c1[nH]c(CSc2ncc(-c3ccc(F)cc3)n2Cc2ccco2)nc2ccccc12 | -10.5% (inactive)
CC(C)(C)C1CCC2(CC1)Nc1cccc3cccc(c13)N2 | 15.8% (inactive)
CCn1c2ccccc2c2cc(NC(=O)C(C)Oc3ccccc3)ccc21 (centres undefined) | -20% (inactive)
COc1cccc(N(C(=O)c2ccco2)c2nc(-c3sc(NC(=O)c4ccco4)nc3C)cs2)c1 | 25.6% (inactive)
Cc1ccc(Nc2nc(N)nc(CC#N)n2)cc1 | -12.2% (inactive)
C/C(CC(=O)Nc1ccc(Cl)c(C(F)(F)F)c1)=N\NC(=O)c1cccc(O)c1 | 7.3% (inactive)
CCCCCC(=O)Nc1ccc2ccccc2c1 | -15.9% (inactive)

SMILES | inhibition
CC1CC(C)CN(CCCNC(=O)C2CCC(=O)N2C2CCCC2)C1 (centres undefined) | -29.9% (inactive)
Cc1ccc(NC2CC(=O)N(Cc3ccccc3)C2=O)cc1 (centres undefined) | -22.2% (inactive)
Cc1ccc(-n2nc(-c3ccc(N)cc3)cc2N)cc1 | 8.99% (inactive)
CC(C)=CCN1CCN(Cc2ccoc2)CC1CCO (centres undefined) | -13.7% (inactive)
O=C(CCCN1Cc2ccccc2C1)c1ccc(F)cc1 | 2.23% (inactive)
CCOc1ccc(/C=C/C(=O)Nc2ccc(OC)cc2[N+](=O)[O-])cc1 | -20.8% (inactive)
O=C(CSc1nc2ccccc2[nH]1)Nc1ccc(F)c(F)c1 | 5.43% (inactive)
O=C(CNc1ccccc1)Nc1ccc(F)cc1 | 16.5% (inactive)
COc1ccc(NC(=O)ON=C2c3ccccc3-c3ccccc32)cc1 | 12.5% (inactive)
Cc1ccc(-c2cc(-c3ccc(Cl)cc3)c(C#N)c(N)n2)o1 | 2.62% (inactive)
O=C1CCc2cc(S(=O)(=O)N3CCN(c4cccc(Cl)c4)CC3)ccc2N1 | -14.1% (inactive)
Cc1ccc(NC(NC(=O)c2ccccn2)C(Cl)(Cl)Cl)cc1 (centres undefined) | -10.7% (inactive)
CCNC(=S)NNC(=O)c1ccc(OC(F)F)cc1 | -1.1% (inactive)
S=C(Nc1ccc(Cl)c(Cl)c1)N1CCOCC1 | -1.89% (inactive)
COC(=O)CCC(=O)Nc1ccc(Cl)c(Cl)c1 | 21.1% (inactive)
CCN(C(=O)COc1cc(=O)n(CC)c2ccccc12)c1cccc(Cl)c1 | -6.53% (inactive)
O=C(c1ccc(Oc2ccccc2)cc1)c1nc2c(n1O)CCCC2 | 14.3% (inactive)
CC(C)(C)c1cc2cccnc2n1Cc1cccc(Cl)c1 | -26.7% (inactive)
Nc1ncncc1-c1ccc([N+](=O)[O-])cc1 | 36.5% (inactive)
O=C(Cn1ncc2c(=O)oc3ccccc3c21)N1CCN(c2ccccn2)CC1 | -15.8% (inactive)
O=C1CC(SCc2nc3ccccc3[nH]2)C(=O)N1c1ccc(Cl)cc1 (centres undefined) | -18.6% (inactive)
Cc1ccc(C(=O)CSC2=C(C#N)C(c3ccco3)CC(=O)N2)c(C)c1 (centres undefined) | -15.7% (inactive)
O=c1cc(-c2ccc([N+](=O)[O-])cc2)nc2cc(-c3ccc(Cl)cc3)[nH]n12 | -32% (inactive)

SMILES | inhibition
Cc1ccc2cccc(Oc3ncnc4scc(-c5ccccc5)c34)c2n1 | -17.1% (inactive)
CN1c2ccccc2C(=O)NC1c1ccc([N+](=O)[O-])s1 (centres undefined) | -3.11% (inactive)
NC(CSC12CC3CC(CC(C3)C1)C2)C(=O)O (centres undefined) | -19.5% (inactive)
Cc1cc(-c2nnc(-c3ccccc3)c(-c3ccccc3)n2)c(C)o1 | -11.2% (inactive)
Cc1ccc(-n2c(C)cc(/C=N/NC(N)=S)c2C)cc1 | 29.6% (inactive)
CCN(CC)S(=O)(=O)c1cccc(C(=O)NC(Cc2c[nH]c3ccccc23)c2nnc3n2CCC3)c1 (centres undefined) | -14.8% (inactive)
CCn1c2ccccc2c2cc(/C=N/NC(=O)c3ccccc3)ccc21 | 6.74% (inactive)
O=C(N/N=C/c1ccco1)c1cccc(S(=O)(=O)Nc2ccccc2Cl)c1 | -10.1% (inactive)
O=C1c2ccccc2C2=Nc3ccccc3SC(c3cccc(F)c3)C12 (centres undefined) | 18% (inactive)
CC1C(C#N)=C(N)OC2=C1C(=O)CCC2 (centres undefined) | -0.77% (inactive)
Cc1cccc(NC(=O)CCC(=O)OCc2ccc(Br)cc2)c1 | -16% (inactive)
Cc1ccnc2nc(C(=O)Nc3ccc4c(c3)OCO4)nn12 | -5.04% (inactive)
CN(C)c1ccc([C@@H]2[C@@H]([N+](=O)[O-])[C@H]3C=Cc4ccccc4N3[C@H]2C(=O)c2ccc(Cl)cc2)cc1 | 33.2% (inactive)
COc1ccc(OC)c(/C=N/NC(=O)c2cc3c(OC)c(OC)ccc3[nH]2)c1 | -7.95% (inactive)
O=C(Cc1cccs1)Nc1cccc(-c2nc3cc4ccccc4cc3[nH]2)c1 | -6.72% (inactive)
Cc1cc(/C=N/n2cnnc2)c(C)n1-c1ccc(OCc2ccc(F)cc2)cc1 | -15.3% (inactive)
O=C(O)CC(NC(=S)NCc1ccccc1)C(=O)O (centres undefined) | -29.4% (inactive)
COC(=O)c1ccc(Nc2cc(C)nc3ccccc23)cc1 | -28.9% (inactive)
COc1ccc(/C=N/Nc2cc(C)nc3c(C)cccc23)cc1 | 2.4% (inactive)
O=c1c2oc3ccccc3c2ncn1Cc1ccc(Cl)cc1 | -19.4% (inactive)
Cc1[nH]n(-c2ccccc2)c(=O)c1-c1ccc(Cl)cc1 | -3.67% (inactive)
Cc1c(C(c2cccc([N+](=O)[O-])c2O)c2c(C)n(C)n(-c3ccccc3)c2=O)c(=O)n(-c2ccccc2)n1C | 5.18% (inactive)
